Assay results from PubChem BioAssay.
Activity calls are given as the source filed them.

Test: fission yeast growth modulation, primary screen, strain 972, OD600, 24 h, no modulator (AID 1090);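 also: basal condition with compound alone and no growth modifier present; test concentration not given here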
Conditions: S. pombe 972 growth, higher = more signal, called active from +8 up or from −8 down

z-score, inactive:
COC(=O)c1ccc(OC)c(/C=C\CC(CCc2ccccc2)OC(C)=O)c1 (stereo not given) -0.645
C[N+](C)(C)CCCC[C@@H]1NC(=O)[C@H]2C[C@@H](C(=O)NCCCCCCN)[C@@H](c3cccc(OCCO)c3)N2C1=O -0.87
C/C=C/[C@@H](CCn1cc([C@H](O)c2ccccc2)nn1)[Si](C)(C)c1ccc(OC)cc1 -0.143
COC(=O)[C@@]1(Cc2ccc(F)cc2)[C@H]2c3cc(C(=O)N(C)C)n(CCSCCO)c3C[C@H]2CN1C(=O)c1ccccc1 0.642
CC1CC/C=C\[C@H]2OC34C=CCN(Cc5ccccc5)C(=O)[C@H]3N(CCO)C(=O)[C@@H]4C2C(=O)O1 (stereo not given in full) -0.791
C=C(COC)C(=O)CC[C@H](OC(=O)c1ccccc1-c1ccccc1C(=O)O)c1ccc(OCCO)cc1 -0.613
C=CCC(OC(C)=O)[C@@H]1[C@@H](N(Cc2cc3ccccc3o2)C(=O)Cc2ccc(OC)cc2)c2cc(OCCCO)ccc2N1C(=O)c1ccc(-c2ccccc2)cc1 (stereo not given in full) -0.709
CC1CC/C=C\[C@H]2OC34C=CCN(c5ccc(Cl)cc5)C(=O)[C@H]3N(C(CO)C(C)C)C(=O)[C@]4(C)C2C(=O)O1 (stereo not given in full) -0.775
O=C1O[C@@H](c2ccccc2)[C@@H](c2ccccc2)N2[C@@H](c3ccc(O)cc3)[C@]3(C(=O)Nc4ccc(C#CC5(O)CCCCCC5)cc43)[C@@H](C(=O)N3CCN(c4ncccn4)CC3)[C@H]12 0.37
CC[C@@H]1[C@@H]2C3C(=O)N(CC)C(=O)C3CC(=O)[C@@H]2[C@H](c2ccc(C)cc2)N1S(=O)(=O)c1ccc(C)cc1 (stereo not given in full) 0.321
COCCOC(=O)N1C(=O)[C@@]2(c3cc(C#CCCO)ccc31)[C@H](C(=O)NC[C@H](O)c1ccccc1)[C@H]1C(=O)O[C@H](c3ccccc3)[C@H](c3ccccc3)N1[C@@H]2c1ccccc1OCCO 0.578
C=CCOC(=O)[C@@H]1[C@H]2C(=O)O[C@H](c3ccccc3)[C@H](c3ccccc3)N2[C@H](c2ccc(OCCOC(=O)[C@@H]3C[C@@H]4C(=O)N[C@@H](CCCCNC(C)=O)C(=O)N4[C@@H]3c3ccc(O)cc3)cc2)[C@@]12C(=O)Nc1ccc(I)cc12 0.994
CC(C)CCC[C@@H](C)[C@H]1CC[C@@]2(C)C3=C(CC[C@]12C)[C@@]1(C)CC[C@H](OC(=O)c2ccc(N)cc2)C(C)(C)C1CC3 (stereo not given in full) -1
CCCN1C(=O)[C@@H]2Cc3c([nH]c4ccccc34)[C@@H](c3cccc(O)c3)N2C1=O -0.132
C=CCN1C(=O)[C@@]2(O[C@@H](CCn3cc([C@H](O)c4ccccc4)nn3)[C@H]([Si](C)(C)c3ccc(OC)cc3)[C@H]2C)c2cc(NC(=O)c3ccc(OC)cc3)ccc21 0.0445
COc1ccc([Si](C)(C)[C@@H]2[C@@H](CC(=O)N(CCO)Cc3ccccc3)O[C@]3(C(=O)N(Cc4ccc(N5CCOC5=O)cc4)c4ccccc43)[C@H]2C)cc1 0.303
COCCOC(=O)N1C(=O)[C@@]2(c3cc(C#Cc4ccc(OC)cc4)ccc31)[C@H](C(=O)N1CCc3cc(OC)c(OC)cc3C1)[C@H]1C(=O)O[C@H](c3ccccc3)[C@H](c3ccccc3)N1[C@@H]2c1ccc(O)cc1 1.71
CC(C)CNC(=O)[C@@]1(C)c2ccccc2C(=O)N(Cc2ccccc2)[C@H]1c1ccc(CO)cc1 -0.849
COc1ccccc1CN1C(=O)c2ccccc2[C@](Cc2ccccc2I)(C(=O)NCCN2CCOCC2)[C@@H]1c1ccc(CO)cc1 0.548
CCCCCCC#C[Si](O[C@H](c1ccccc1)c1cn(Cc2cccc(Cl)c2)nn1)(C(C)C)C(C)C 0.403
COc1ccc([Si](C)(C)[C@@H]2[C@@H](CCO)O[C@]3(C(=O)N(Cc4ccccc4)c4ccc(N5CCCCC5=O)cc43)[C@H]2C)cc1 -0.536
COC(=O)[C@@]1(Cc2ccc(F)cc2)[C@@H]2[C@@H](CC(=O)[C@H]2CC(=O)C(=O)N2CCCC2)CN1C(=O)c1ccccc1 1.57
COCCOC(=O)N1C(=O)[C@@]2(c3cc(C#CCCO)ccc31)[C@H](c1ccc(OCCO)cc1)N1[C@H](c3ccccc3)[C@H](c3ccccc3)OC(=O)[C@H]1[C@@H]2C(=O)N1CCc2cc(OC)c(OC)cc2C1 1.28
C=CC[C@]1(C(=O)NCC(O)CO)N=C(c2ccc(OCCCO)cc2)O[C@H]1c1ccccc1N=[N+]=[N-] (stereo not given in full) -0.529
O=C(O)[C@]1(CCS(=O)(=O)c2ccccc2)N=C(c2ccc(OCCCO)cc2)O[C@@H]1c1ccccc1 -2.3
[N-]=[N+]=NCc1ccccc1C[C@]1(C(=O)NCCN2CCOCC2)COC(c2ccc(OCCCO)cc2)=N1 -2.24
CC(C)C[C@@H]1NC(=O)[C@@H]2C[C@H](C(=O)NCc3ccc(F)cc3)[C@H](c3ccc(O)cc3)N2C1=O -0.352
C=CCNC(=O)[C@H]1[C@@H]2C(=O)O[C@@H](c3ccccc3)[C@@H](c3ccccc3)N2[C@@H](c2ccc(O)cc2)[C@]12C(=O)N(C(=O)OCCOC)c1ccc(C#CC3(O)CCCCCC3)cc12 -0.932
COCCOC(=O)N1C(=O)[C@@]2(c3cc(C#CCC(C(=O)OC)C(=O)OC)ccc31)[C@H](C(=O)N1CCCCCCC1)[C@H]1C(=O)O[C@H](c3ccccc3)[C@H](c3ccccc3)N1[C@@H]2c1ccc(O)cc1 -0.866
CN1C(=O)C2C=CC(C(O)COCc3ccccc3)N(Nc3ccccc3)C2C1=O (stereo not given) 1.15
COC(=O)[C@@]1(Cc2ccc(OC)cc2)[C@H]2c3cc(C(=O)N4CCCC4)n(CCc4ccc(O)c(OC)c4)c3C[C@H]2CN1C(=O)c1ccccc1 0.452
C=C(CCCC)/C(=C/C[C@H](OC(=O)c1ccncc1)c1ccc(CO)o1)c1cc(C(=O)OC)ccc1OC -1.65
C[C@@H]1ON(c2ccccc2)[C@H](c2ccccc2)[C@H]1C(=O)N1C(=O)OC[C@H]1Cc1ccccc1 -0.451

z-score, active:
CCCCCCCCCCC(O)C1C=CC2C(=O)NC(=O)C2N1Nc1ccccn1 (stereo not given) -16.2
O=[N+]([O-])c1ccc(C[n+]2ccc(-c3ccc(CO)cc3)cc2)o1 -15.5
